Screens deposited in PubChem BioAssay by National Center for Advancing Translational Sciences (NCATS).
This is a sample that favours compounds with a hit; in the whole collection about 3.2% have one here.
Nrf2 block: Nrf2 qHTS screen for inhibitors; Potency, µM (highest dose often 46 µM), for inactives: at the top dose activity change, negative = inhibition, hits mostly inhibitors; AID 504444, 2011; 2.1% of 360,000 active; A549 ARE-Fluc reporter, luciferase luminescence, 18-24 h; further: potency means the concentration at half of the fitted maximal effect; on the % scale 0 is the no-effect control and ±100 the full control effect; nearly all actives have a fitted effect of over 60% in size
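Quantitative HTS in A549 cells stably bearing an antioxidant response element-firefly luciferase construct. Inhibition of Nrf2-driven transcription was scored by luminescence after 18-24 h of compound exposure at 37 °C.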
p53 reactivation: qHTS assay for re-activators of p53 using a Luc reporter; Potency, µM (doses to about 92.2 µM), for inactives: at the highest dose activity change, positive = activation, actives largely listed as activators; H1299 p53-A138V BP100-luciferase reporter, luminescence, 24 h; AID 504706, 2011; 0.063% of 320,000 active; further: potency means the concentration at half of the fitted maximal effect; % of control where 0% means no effect; nearly all actives have a fitted effect of over 45% in size
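p53-null H1299 cells stably carrying temperature-sensitive p53-A138V and a BP100-luciferase reporter were pinned with compounds (4-point, 1:5 series) and held 24 hrs at 37 deg C. Luminescence was read 10 min after detection reagent.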
IL2 activator: qHTS of IL-2 Activators | activation, % (series mostly up to about 46 µM) | 0.065% of 360,000 active | IL-2 activation reporter assay, cell-based qHTS; stimulated with anti-CD3/CD4/CD28 beads; in transgenic mouse T cells; in the data active means activation above about 50%; inconclusive means mostly about 30% to 49%; further: 0% is about no effect
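First, unstimulated transgenic mouse T cells were exposed to compound for 60 min. Next, anti-CD3/anti-CD4-coated beads with anti-CD28 were added. Finally, after 18 h at 37 degrees C, EGFP and DsRed were imaged.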
BRCA1 expr act: qHTS Assay to Identify Small Molecule Activators of BRCA1 Expression. MCF7-BRCA1-FFLuc reporter, luminescence, 48 h; response scale: scaled: vehicle 0%, 10 µM genistein 100%. Potency, µM (titrated, usually from 46.1 µM), without a hit: at the highest dose activation, hits mostly activators. 1.1% of 380,000 active. AID 624202, 2012; further: potency means the concentration at half of the fitted maximal effect; nearly all actives have a fitted effect of over 80% in size
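MCF7-BRCA1-FFLuc cells, 2000/well in phenol-red-free MEM, attached 2 h then treated 48 h at 37 C. Luciferase luminescence read 15 min after reagent; normalized to genistein maximum activation (10microM) and DMSO, concentration-response fitted.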
Nrf2 ARE act: qHTS of Nrf2 Activators | AREc32 ARE-luciferase reporter (MCF7-derived line), luminescence, 24 h | Potency, µM (doses to about 46.1 µM), for inactives: top-dose activation, actives largely listed as activators | 0.31% of 410,000 active | AID 624171, 2012; further: potency means the concentration at half of the fitted maximal effect; % of control where 0% means no effect; nearly all actives have a fitted effect of over 65% in size
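ARE activation measured as luciferase luminescence (Steady-Glo, 30 min RT) in AREc32_Fluc cells after 24 hr compound exposure at 37 deg C, 5% CO2; cells seeded overnight at 1000/well in OPTI-MEM, 5% FBS.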
A549 viability: Nrf2 qHTS screen for inhibitors: counterscreen for cytotoxicity. Potency, µM (titrated, usually from 46 µM), for the others: at the top dose activity change, negative = cytotoxicity, actives largely listed as inhibitors. 0.16% of 390,000 active. A549 ARE-Fluc cells, CellTiter-Fluor viability, 18-24 h. AID 504648, 2011; further: potency means the concentration at half of the fitted maximal effect; on the % scale 0 is the no-effect control and ±100 the full control effect
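A549 ARE_Fluc cells in 5% FBS OPTI-MEM were exposed to compounds in concentration-response for 18-24 h at 37 deg C. Viability was read by CellTiter-Fluor fluorescence (Ex 405/Em 525) after 30 min, before the luciferase read.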
Starred values were filed as active, the others as inactive; ? = inconclusive; / = not tested or not shown. Unless noted, the call rests on the fitted dose curve; in most records, active means well fitted curve in the direction sought with a large enough effect; inconclusive means small, poorly fitted or top-dose-only effect, or another doubt; inactive means no such curve, though single readings can be large; an effect the other way counts as inactive or inconclusive.

SMILES	Nrf2 block	p53 reactivation	IL2 activator	BRCA1 expr act	Nrf2 ARE act	A549 viability
COc1ccc(-c2nc(CN3C(=O)CN=C(c4ccccc4)c4cc(Cl)ccc43)c(C)o2)cc1	-11%	/	/	/	-1%	-1%
COc1ccc(CC(=O)NC(=S)NNC(=O)COc2c(C)cccc2C)cc1	?	11%	9	-24%	0%	1%
O=C(/C=C/c1ccccc1)c1c(O)n(CCc2ccccc2)c(=O)[nH]c1=O	-6%	4%	-1	-77%	8.9µM*	?
C#CCCC[C@@H]1OC(=O)CNC(=O)C([C@@H](C)CC)NC(=O)[C@@H]2CCCN2C(=O)C([C@@H](C)CC)OC(=O)[C@H](Cc2ccccc2)N(C)C(=O)[C@H](C(C)C)NC(=O)C1(C)C (stereo partly specified)	/	/	-1	-35%	-2%	/
CCOc1ccc(NC(=O)C2C(C(=O)O)C3(Cl)C(Cl)=C(Cl)C2(Cl)C3(Cl)Cl)cc1 (stereo unspecified)	?	2%	0	2%	0%	2%
COc1ccc2c(c1)c(CC(=O)Nc1c(C)cccc1C)c(C)n2C(=O)c1ccc(Cl)cc1	23µM*	/	/	/	1%	-20%
Cc1ccc(NC(=O)C2CCCN2S(=O)(=O)c2ccc3c(c2)CCCC(=O)N3)cc1Cl (stereo unspecified)	?	/	/	-24%	5%	0%
COc1ccc(CC(=O)N2CCN(C)CC2)cc1	0%	20%	-1	52%	0%	0%
CC(C)[C@]1(O)[C@@H](OC(=O)c2ccc[nH]2)[C@@]2(O)[C@@]3(C)C[C@]4(O)O[C@@]5([C@H](O)[C@@H](C)CC[C@]35O)[C@@]2(O)C41C	15%	/	/	/	/	-1%
COc1ccc(C=C(C(=O)O)c2ccc(OC)cc2)cc1	?	/	0	58%	0%	1%
CCN(CC)c1ccc(/C=C2\C(=O)NC(=S)N(c3ccc(OC)cc3OC)C2=O)o1	-20%	/	1	11%	5%	13µM*
c1ccc(N2CCN(c3ncnc4c3nc3n4CCCCC3)CC2)cc1	23µM*	/	/	0%	0%	-16%
COc1ccc(CCNC(=O)c2ccc3c(c2)N=C(C)c2cc(C)ccc2S3)cc1OC	15µM*	/	/	-60%	-1%	-11%
COc1ccc2c(c1)[nH]c1c(C)nccc12	23µM*	-6%	1	-1%	0%	-7%
Cc1oc(-c2ccccc2F)nc1CS(=O)(=O)CC(=O)N1CCN(c2cccc(C(F)(F)F)c2)CC1	?	/	/	-32%	5%	-19%
Fc1ccc(N2CCN(c3ncnc4c3nc3n4CCCCC3)CC2)cc1	8.2µM*	/	/	-14%	-1%	1%
COc1cc2c(cc1OC)[C@H]1C(=O)c3ccc4c(c3O[C@H]1CO2)C[C@@H](C(C)(C)O)O4	?	-6%	0	-25%	4%	6%
CCOC(=O)C(O)(c1ccc(NC(=S)NC(=O)c2ccc(Cl)cc2Cl)c(C)c1)C(F)(F)F (stereo unspecified)	15µM*	?	-6	-92%	-1%	?
C[n+]1cc(P(=S)(c2ccccc2)c2ccccc2)n2ccccc21	-7%	/	/	/	/	-1%
C[C@H]1CC[C@@H]2[C@@H](C)[C@H]3C(CC4C5CC=C6CC(O[C@@H]7O[C@H](CO)C(O[C@@H]8O[C@@H](C)[C@H](O)[C@@H](O)[C@H]8O)[C@H](O)[C@H]7O[C@@H]7O[C@@H](C)[C@H](O)[C@@H](O)[C@H]7O)CC[C@]6(C)C5CC[C@@]43C)N2C1 (stereo partly specified)	?	/	/	/	/	-30%
Cc1cc(-c2nc3ccccc3s2)ccc1NC(=O)c1cc(Cl)ccc1Cl	?	/	/	/	4%	-5%
NC(=O)c1cc(N2CC2)c([N+](=O)[O-])cc1[N+](=O)[O-]	13µM*	/	-1	0%	1%	?
COc1ccc(NC(=O)CCn2cc(C)c3ccccc32)cc1	15%	5%	-5	?	1%	2%
COC(=O)Cn1cc(/C=C2\C(=O)NC(=O)N(c3ccc(OC)cc3)C2=O)c2ccccc21	1%	10%	92*	0%	1%	10%
Cc1cc(/C=C/c2ccnc3ccccc23)ccc1N(CCCl)CCCl	/	/	/	0%	/	/
CCN(CC)C(=O)c1ccc(NC(=O)c2cccc(F)c2)cc1	?	18%	2	11µM*	0%	25%
